Reference: PubChem BioAssay (NCI)
Compounds without any hit were thinned out: in the full panel of roughly 79,000, 15% have a hit. A number with no mark means an inactive call. Calls of active or inactive are those of the source. Cut-off read from the data, not from the text of the source: active = growth inhibition above about 70%; inactive = the rest.

Test: NCI Yeast Anticancer Drug Screen. Data for the rad14 strain (AID 159);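 note: 0% = growth of vehicle-treated control cultures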
Conditions: S. cerevisiae rad14 strain growth inhibition, hits give high values
Method: Growth inhibition of yeast strains with defined genetic alterations is measured as a screen for potential anti-cancer activity. Selected strains with alterations in DNA damage repair or cell cycle control were exposed to compounds and growth inhibition was measured relative to vehicle treated controls. The strain used in this assay is rad14

Compound | growth inhibition (at 1.2 µM) [%] | growth inhibition (at 3.7 µM) [%] | growth inhibition (at 11.0 µM) [%] | growth inhibition (at 33.0 µM) | growth inhibition (at 100.0 µM)
NC1=NS(=O)(=O)N=C(N)C1=Cc1ccc([N+](=O)[O-])o1 | -7 | -8 | -9 | 1% | 97% (active)
CN=C(N)N/N=C/c1ccc2c(c1)Cc1ccccc1-2 | -1 | -14 | -21 | -16% | 88% (active)
COc1cc(C2SCC(=O)N2c2nnc(C(F)(F)F)s2)cc(OC)c1OC (stereo not given) | -2 | -2 | -1 | -2% | -4%
CCCCCCCCCC/C=C\C(=O)O | -3 | -5 | -1 | 38% | 98% (active)
Fc1ccc(NC(=S)SCc2ccc3c(c2)OCO3)cc1F | -9 | 20 | 65 | 99% (active) | 94% (active)
Cc1ccc(NC(=O)/C(Cl)=C(\Cl)C(=O)O)cc1C | 3 | 6 | 26 | 99% (active) | 99% (active)
CC(C)=CC(=O)O[C@@H]1CC(C)(C)CC2C3=CCC4[C@]56CC[C@](O)(OC5)C(C)(C)C6CC[C@@]4(C)C3(C)CC[C@]21C(=O)O (stereo not given in full) | -15 | 2 | 44 | 78% (active) | 84% (active)
CC(=O)Cc1ccc[cH-]1.[Fe+2].c1cc[cH-]c1 | 0 | -5 | 13 | 34% | 49%
